Several values for one entry are separate records, joined by “and”; a condition that tells them apart may be missing. Identical values can stand only once. Hit rate of the full screen: of about 3,200 compounds, about 300 (9.4%) showed activity. What follows is part of a selection rich in actives, with near analogues and random picks from the rest.
System: A673/TR/shEF
Assay: cell viability (LOESS-normalised, relative to median of negative controls) (log2 ratio); higher = more viable cells (less compound effect), active = hit call of the paper (over 3 MAD below the median)
Settings: treatment time: 72 h
Summary of the method: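 A673/TR/shEF Ewing sarcoma cells (1,500 per well, 384-well plates) were grown with or without doxycycline to induce EWS-FLI1 shRNA knockdown, starting 24 h before compounds. Library compounds at two or more concentrations, with DMSO controls, were added for three days. Cell viability was read by CellTiter-Glo luminescence on an Envision reader, then LOESS-corrected per plate, divided by the median of negative controls and log2-transformed. Hits were wells at least three median absolute deviations from the median of all screened wells.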

[1] = 0.25 µM, library screen: screen1, EWS-FLI1 expression: high (no doxycycline)
[2] = 0.25 µM, library screen: screen1, EWS-FLI1 expression: low (doxycycline-induced shRNA knockdown)
[3] = 2.5 µM, library screen: screen1, EWS-FLI1 expression: high (no doxycycline)
[4] = 2.5 µM, library screen: screen1, EWS-FLI1 expression: low (doxycycline-induced shRNA knockdown)
[5] = 0.25 µM, library screen: screen2, EWS-FLI1 expression: high (no doxycycline)
[6] = 0.25 µM, library screen: screen2, EWS-FLI1 expression: low (doxycycline-induced shRNA knockdown)
[7] = 2.5 µM, library screen: screen2, EWS-FLI1 expression: high (no doxycycline)
[8] = 2.5 µM, library screen: screen2, EWS-FLI1 expression: low (doxycycline-induced shRNA knockdown)
[9] = 0.025 µM, library screen: screen2, EWS-FLI1 expression: high (no doxycycline)
[10] = 0.025 µM, library screen: screen2, EWS-FLI1 expression: low (doxycycline-induced shRNA knockdown)
[11] = 0.103 µM, library screen: screen3, EWS-FLI1 expression: high (no doxycycline)
[12] = 0.103 µM, library screen: screen3, EWS-FLI1 expression: low (doxycycline-induced shRNA knockdown)
[13] = 0.308 µM, library screen: screen3, EWS-FLI1 expression: high (no doxycycline)
[14] = 0.308 µM, library screen: screen3, EWS-FLI1 expression: low (doxycycline-induced shRNA knockdown)
[15] = 0.926 µM, library screen: screen3, EWS-FLI1 expression: high (no doxycycline)
[16] = 0.926 µM, library screen: screen3, EWS-FLI1 expression: low (doxycycline-induced shRNA knockdown)
[17] = 2.8 µM, library screen: screen3, EWS-FLI1 expression: high (no doxycycline)
[18] = 2.8 µM, library screen: screen3, EWS-FLI1 expression: low (doxycycline-induced shRNA knockdown)
[19] = 8.3 µM, library screen: screen3, EWS-FLI1 expression: high (no doxycycline)
[20] = 8.3 µM, library screen: screen3, EWS-FLI1 expression: low (doxycycline-induced shRNA knockdown)
[21] = 25 µM, library screen: screen2, EWS-FLI1 expression: high (no doxycycline)
[22] = 25 µM, library screen: screen2, EWS-FLI1 expression: low (doxycycline-induced shRNA knockdown)
[23] = 25 µM, library screen: screen3, EWS-FLI1 expression: high (no doxycycline)
[24] = 25 µM, library screen: screen3, EWS-FLI1 expression: low (doxycycline-induced shRNA knockdown)

Measured: cell viability (log2)

NCCCC(N)CC(=O)NCC1NC(=O)C(CO)NC(=O)C(N)CNC(=O)C(C2CCN=C(N)N2)NC(=O)/C(=C/NC(N)=O)NC1=O (stereo not given)
inactive: [1] 0.0914 | [2] 0.117 | [3] 0.124 | [4] 0.0772

CC1=C(C(=O)OCCOc2ccccc2)C(c2coc3ccccc3c2=O)C2=C(CCCC2=O)N1 (stereo not given)
inactive: [1] 0.0678 | [2] -0.0908 | [3] 0.0965 | [4] 0.143

COc1cc2nc(N3CCN(C(=O)C4=C[C@H]5C=C[C@@H]4CC5)CC3)nc(N)c2cc1OC
inactive: [5] 0.165 | [6] 0.0668 | [7] 0.132 | [8] 0.0728

NCCCCC(N)C(=O)NC(Cc1c[nH]c2ccccc12)C(=O)NC(CCCCN)C(=O)O (stereo not given)
inactive: [1] 0.0147 | [2] 0.0512 | [3] 0.141 | [4] 0.0544

COC(=O)c1c(OC)cc2c(c1C)Oc1c(Cl)c(OC(C)=O)c(Cl)c(C)c1C(=O)O2
inactive: [1] 0.0846 | [2] 0.126 | [3] 0.0897 | [4] 0.152

COC(=O)C1=C(C)N=c2sc(=Cc3cccnc3)c(=O)n2C1c1ccccc1 (stereo not given)
inactive: [1] 0.123 | [2] 0.0677 | [3] 0.0796 | [4] 0.107

Cn1c(=O)[nH]c2nc[nH]c2c1=O
inactive: [1] 0.0262 | [2] 0.135 | [3] 0.103 | [4] 0.0812

O=c1nc[nH]c2nc[nH]c12
inactive: [1] 0.00725 | [2] -0.0191 | [3] 0.152 | [4] 0.0891

S=c1nc[nH]c2nc[nH]c12
active: [3] -0.186 | [21] -0.312 | [23] -0.314
inactive: [9] 0.182 | [10] 0.0993 | [11] 0.0192 | [12] 0.0459 | [1] -0.0045 | [2] -0.00406 | [5] 0.161 | [6] 0.00291 | [13] 0.144 | [14] 0.158 | [15] 0.0964 | [16] 0.0595 | [4] 0.0219 | [7] -0.00564 | [8] 0.0787 | [17] 0.036 | [18] 0.0694 | [19] -0.147 | [20] 0.036 | [22] 0.0432 | [24] 0.056

Cn1c(=O)c2[nH]cnc2n(C)c1=O
inactive: [11] 0.139 | [12] 0.0982 | [1] 0.0899 | [2] 0.0721 | [5] 0.105 and -0.0181 | [6] 0.0369 and 0.0406 | [13] 0.11 | [14] 0.14 | [15] 0.146 | [16] 0.0819 | [3] 0.127 | [4] 0.0623 | [7] 0.259 and 0.0738 | [8] 0.0969 and 0.00951 | [17] 0.155 | [18] 0.129 | [19] 0.11 | [20] 0.0762 | [23] 0.117 | [24] 0.0984

O=C(/C=C/c1ccc(-c2cccc(Cl)c2)o1)c1ccco1
inactive: [1] 0.127 | [2] 0.15 | [3] 0.147 | [4] 0.194

Nc1nc(=S)c2[nH]cnc2[nH]1
active: [3] -0.318 | [7] -0.33 | [19] -0.323 | [21] -0.96 | [22] -0.163 | [23] -0.834
inactive: [9] 0.0835 | [10] 0.0155 | [11] 0.132 | [12] 0.0451 | [1] 0.0575 | [2] 0.137 | [5] 0.0679 | [6] 0.0691 | [13] 0.156 | [14] 0.137 | [15] 0.118 | [16] 0.102 | [4] 0.0456 | [8] -0.0263 | [17] 0.0258 | [18] 0.111 | [20] 0.0181 | [24] 0.027

COc1cc2ccc(=O)oc2c(OC)c1OC
inactive: [1] 0.24 | [2] 0.119 | [3] 0.156 | [4] 0.115

CC(C)/C(O)=C1/C(=O)O[C@@H](c2ccoc2)[C@]2(C)C(O)[C@@H](O)[C@@]34OC5(C)OC67CC(C)(C(O)[C@]6(O)[C@@H](O)[C@]3(O5)C12)[C@H](CC(=O)O)[C@]74C (stereo not given in full)
inactive: [1] 0.0599 | [2] 0.0645 | [3] 0.0749 | [4] 0.047

COC(=O)C1=C(C)NC2=C(C(=O)CCC2)C1c1coc2ccccc2c1=O (stereo not given)
inactive: [1] 0.109 | [2] 0.0579 | [3] 0.125 | [4] 0.0379

CC(=O)O[C@@H]1CC2C(C)(C)[C@@H](O)CC[C@]2(C)C2CC[C@@]3(C)[C@H](c4ccoc4)OC(=O)[C@H]4O[C@]43[C@@]21C (stereo not given in full)
inactive: [1] 0.0735 | [2] 0.138 | [3] 0.203 | [4] 0.158

CCOc1cc(/C=C2\SC(=S)N(CCS(=O)(=O)O)C2=O)ccc1O
inactive: [1] -0.00487 | [2] 0.0852 | [3] 0.0865 | [4] 0.0812

CN1CCN(c2nc3ccccn3c(=O)c2/C=C2\SC(=S)N(CCc3ccccc3)C2=O)CC1
inactive: [1] -0.00293 | [2] 0.00861 | [3] 0.0344 | [4] 0.124

C[C@H](CCC(=O)O)[C@H]1CC[C@H]2[C@@H]3CC[C@@H]4CCCC[C@]4(C)[C@H]3CC[C@]12C
inactive: [1] 0.0641 | [2] -0.0159 | [3] 0.109 | [4] -0.0358

C/C=C(/C)C(=O)O[C@H]1[C@H](OC(C)=O)[C@]2(CO)[C@H](O)C[C@]3(C)C(=CC[C@@H]4[C@@]5(C)CC[C@H](O[C@@H]6O[C@H](C(=O)O)[C@@H](O[C@@H]7O[C@H](CO)[C@@H](O)[C@H](O)[C@H]7O)[C@H](O)[C@H]6O[C@@H]6O[C@H](CO)[C@@H](O)[C@H](O)[C@H]6O)[C@](C)(CO)[C@@H]5CC[C@]43C)[C@@H]2CC1(C)C.C/C=C(\C)C(=O)O[C@H]1[C@H](OC(C)=O)[C@@]2(CO)C(CC1(C)C)C1=CCC3[C@@]4(C)CC[C@H](O[C@@H]5O[C@H](C(=O)O)[C@@H](O[C@@H]6O[C@H](CO)[C@@H](O)[C@H](O)[C@H]6O)[C@H](O)[C@H]5O[C@@H]5O[C@H](CO)[C@@H](O)[C@H](O)[C@H]5O)[C@](C)(CO)C4CC[C@@]3(C)[C@]1(C)C[C@H]2O
inactive: [1] 0.0112 | [2] -0.0408 | [3] 0.0934 | [4] 0.0403

CC[C@]1(O)C[C@H]2CN(CCc3c([nH]c4ccccc34)[C@@](C(=O)OC)(c3cc4c(cc3OC)N(C=O)[C@H]3[C@@](O)(C(=O)OC)[C@H](OC(C)=O)[C@]5(CC)C=CCN6CC[C@]43[C@@H]65)C2)C1
active: [11] -3.56 | [12] -0.748 | [5] -2.87 | [6] -0.436 | [13] -3.82 | [14] -0.668 | [15] -3.92 | [16] -0.728 | [7] -2.88 | [8] -0.517 | [17] -3.8 | [18] -0.704 | [19] -3.93 | [20] -0.847 | [23] -3.66 | [24] -0.84

CCC1(O)CC2CN(CCc3c([nH]c4ccccc34)[C@@](C(=O)OC)(c3cc4c(cc3OC)N(C)C3[C@]45CCN4CC=C[C@@](CC)([C@@H](OC(C)=O)[C@]3(O)C(=O)OC)[C@H]45)C2)C1 (stereo not given in full)
active: [5] -3.54 | [6] -0.483 | [7] -3.67 | [8] -0.537

CCC1=C[C@@H]2CN(C1)Cc1c([nH]c3ccccc13)[C@@](C(=O)OC)(c1cc3c(cc1OC)N(C)[C@H]1[C@@](O)(C(=O)OC)[C@H](OC(C)=O)[C@]4(CC)C=CCN5CC[C@]31[C@@H]54)C2
active: [11] -4.31 | [12] -1.05 | [13] -3.96 | [14] -1.11 | [15] -4.31 | [16] -0.811 | [17] -4.31 | [18] -0.798 | [19] -3.91 | [20] -0.769 | [23] -3.44 | [24] -0.836

C=CCN1C(=O)C(=C2C(=O)N(C)c3ccccc32)SC1=S
inactive: [1] 0.145 | [2] 0.0841 | [3] 0.0806 | [4] 0.0634

CC1(C)C[C@H](O)[C@]23CC[C@@H](O)[C@@](C)(CC[C@@H]12)C3
inactive: [1] 0.155 | [2] 0.054 | [3] 0.181 | [4] 0.0139

C=CCNc1nc2ccccn2c(=O)c1/C=C1\SC(=S)N(CCc2ccccc2)C1=O
inactive: [1] 0.071 | [2] 0.0307 | [3] 0.121 | [4] 0.134

CCOC(=O)c1c[nH]c2c(Cl)c(Cl)ccc2c1=O
inactive: [1] 0.0772 | [2] 0.122 | [3] 0.11 | [4] 0.176

O=C(O)c1ccc(O)c2c1C(=O)c1cc(O)cc(O)c1C2=O
inactive: [1] 0.0473 | [2] -0.0191 | [3] 0.0745 | [4] 0.0247

COc1cc(CN2CCN(Cc3cccnc3)CC2)cc(OC)c1OC
inactive: [1] 0.0843 | [2] 0.0394 | [3] 0.126 | [4] 0.144

COC(=O)Nc1ccc(-c2nc(N3CCOCC3)c3cnn(C4CCN(C(=O)OC)CC4)c3n2)cc1
inactive: [11] -0.0923 | [12] 0.0164 | [13] -0.0767 | [14] -0.0949 | [15] -0.134 | [16] -0.0918
active: [17] -0.281 | [18] -0.237 | [19] -0.419 | [20] -0.244 | [23] -0.744 | [24] -0.369

COC(=O)Nc1ccc(-c2nc(N3CCOCC3)c3cnn(C4CCN(Cc5cccnc5)CC4)c3n2)cc1
active: [17] -0.33 | [18] -0.297 | [19] -0.973 | [20] -0.691 | [23] -1.84 | [24] -1.76
inactive: [11] -0.0181 | [12] 0.0282 | [13] -0.00456 | [14] -0.0439 | [15] -0.169 | [16] -0.0706

COc1cc(OC)c(OC)cc1CN1CCN(Cc2cccnc2)CC1
inactive: [1] 0.0812 | [2] 0.0446 | [3] 0.193 | [4] 0.00403

Reference: the supplement of paper PMC6089552
